# Reference: PubChem BioAssay (NCATS)
# Records with an inconclusive call do not appear. A number with no mark means an inactive call. Calls come from the whole dose curve; as a rule, active = well fitted inhibition curve with a large enough effect; inconclusive = small, poorly fitted or top-dose-only effect; inactive = flat fitted curve, though single readings scatter. *1 amine or outer side, *2 acyl side, *3 side chain or, on linkers, in order; H or OH if unused. Where a SMILES comes first, the peptide text is derived from it. [ ]: non-standard residue; d: D form. X13 = O=C(C(CC(O)CO)O[*:1])[*:2]; NMeV = CN[CH](C(=O)O)C(C)C; NMeA = CN[CH](C)C(=O)O; βAla = NCCC(=O)O
# Target: Calcium and integrin-binding protein 1 (Homo sapiens) (UniProt Q99828)
# Assay: Primary qHTS for Identification of Calcium Integrin Binding Protein 1 (CIB1) Competitor (AID 1508620);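 note: GST tagged CIB1 binding a fluorescein labelled alphaIIb integrin peptide tracer; top concentration of the series differs between compounds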
# Conditions: CIB1-GST / FITC-alphaIIb peptide fluorescence polarization; series mostly up to 57.7 µM; activity change, negative = inhibition: at the top concentration
# Summary of the method: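 Fluorescence polarization competition: CIB1-GST (1 uM final) preincubated with compound 15 min at room temperature, then FITC-labeled alphaIIb peptide (100 nM final) added for another 15 min. Polarization read at Ex 480/Em 540.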
# % is set by controls: 0 for no effect and ±100 for the full control effect.
# Calcium and integrin-binding protein 1 (Homo sapiens), sequence (Q99828 whole entry, looked up): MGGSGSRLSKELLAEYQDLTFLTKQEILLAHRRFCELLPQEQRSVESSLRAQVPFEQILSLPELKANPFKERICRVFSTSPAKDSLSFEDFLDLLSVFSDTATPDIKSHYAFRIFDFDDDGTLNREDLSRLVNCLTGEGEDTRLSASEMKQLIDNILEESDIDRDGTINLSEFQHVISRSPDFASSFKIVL
row,SMILES,"activity change, negative = inhibition"
1,O=C(O)/C=C/c1ccc2occc2c1O[C@@H]1O[C@H](CO)[C@@H](O)[C@H](O)[C@H]1O,1.85%
2,CC(C)c1ccc2c(c1)CCC1[C@](C)(C(=O)O)CCC[C@]21C (stereo partly specified),-18% [at 114 µM]
3,C=C1C(=O)O[C@@H]2/C=C(\C)CC/C=C(\C(=O)O[C@@H]3O[C@H](CO)[C@@H](O)[C@H](O)[C@H]3O)CC[C@@H]12,-4.39%
4,CC1=C(CO)CC(C(C)C2CCC3C4CC=C5CC(OC6OC(COC7OC(CO)C(O)C(O)C7O)C(O)C(O)C6O)CC(O)C5(C)C4CCC23C)OC1=O (stereo unspecified),-1.01% [at 30.2 µM]
5,C/C(=C\CC[C@H](CO)[C@@H]1CC[C@]2(C)C3=C(CC[C@@]12C)[C@@]1(C)CCC(=O)C(C)(C)C1CC3)C(=O)O (stereo partly specified),-2.4%
6,COc1cc(CC2COC(c3ccc(OC4OC(CO)C(O)C(O)C4O)c(OC)c3)C2CO)ccc1O (stereo unspecified),-2.64%
7,C/C(=C\CO)CC/C=C(\C)C(=O)O[C@@H]1O[C@H](CO)[C@@H](O)[C@H](O)[C@H]1O,5.05%
8,O=S(=O)(O)c1ccc(Nc2ncnc3c2ncn3[C@@H]2O[C@H](CO)[C@@H](O)[C@H]2O)cc1,4.67% [at 114 µM]
9,CCC(C)C1NC(=O)C2CCCN2C(=O)C(CC(O)CO)OC(=O)CCNC(=O)C(C)N(C)C(=O)C(C(C)C)N(C)C1=O (stereo unspecified) (cyclo([X13]PI[NMeV][NMeA][βAla]); configuration not given here),2.75% [at 30.2 µM]
10,CO[C@H]1c2cc(C(C)C)c(O)c(O)c2[C@@]23CCCC(C)(C)C2[C@@H]1OC3=O (stereo partly specified),-5.58%
11,COC(=O)c1ccc(OC)cc1O[C@@H]1O[C@H](CO[C@@H]2OC[C@@H](O)[C@H](O)[C@H]2O)[C@@H](O)[C@H](O)[C@H]1O,0.733%
